The supplement of paper PMC8728848
This excerpt belongs to a sample that is enriched for the strongest signals.

B1: FBG1 (Homo sapiens), Q9UK22 (protein)
chain: MDGDGDPESVGQPEEASPEEQPEEASAEEERPEDQQEEEAAAAAAYLDELPEPLLLRVLAALPAAELVQACRLVCLRWKELVDGAPLWLLKCQQEGLVPEGGVEEERDHWQQFYFLSKRRRNLLRNPCGEEDLEGWCDVEHGGDGWRVEELPGDSGVEFTHDESVKKYFASSFEWCRKAQVIDLQAEGYWEELLDTTQPAIVVKDWYSGRSDAGCLYELTVKLLSEHENVLAEFSSGQVAVPQDSDGGGWMEISHTFTDYGPGVRFVRFEHGGQDSVYWKGWFGARVTNSSVWVEP
B2: Siglec-7-SA-PE-180 (Homo sapiens), Q9Y286 (protein)
chain: MLLLLLLPLLWGRERVEGQKSNRKDYSLTMQSSVTVQEGMCVHVRCSFSYPVDSQTDSDPVHGYWFRAGNDISWKAPVATNNPAWAVQEETRDRFHLLGDPQTKNCTLSIRDARMSDAGRYFFRMEKGNIKWNYKYDQLSVNVTALTHRPNILIPGTLESGCFQNLTCSVPWACEQGTPPMISWMGTSVSPLHPSTTRSSVLTLIPQPQHHGTSLTCQVTLPGAGVTTNRTIQLNVSYPPQNLTVTVFQGEGTASTALGNSSSLSVLEGQSLRLVCAVDSNPPARLSWTWRSLTLYPSQPSNPLVLELQVHLGDEGEFTCRAQNSLGSQHVSLNLSLQQEYTGKMRPVSGVLLGAVGGAGATALVFLSFCVIFIVVRSCRKKSARPAADVGDIGMKDANTIRGSASQGNLTESWADDNPRHHGLAAHSSGEEREIQYAPLSFHKGEPQDLSGQEATNNEYSEIKIPK

Tests used:
Assay in all cases: glycan array binding signal (z-score within array); higher = stronger binding
Conditions in all cases: glycan notation: IUPAC condensed, linker removed
[1] = target: Fuc(a1-2)Gal(b1-3)GalNAc(b1-3)Gal(a1-4)Gal(b1-4)Glc
How it was run: (§1)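 Glycan array data were curated from 3228 arrays in the Consortium for Functional Glycomics database and kept only where the protein sequence was available. Glycan names were converted to IUPAC-condensed notation, and columns mapping to the same glycan were averaged. The binding signal is a within-array Z-score, averaged across arrays of the same protein sequence at different concentrations or buffers and across linkers. Negative Z-scores can be read as non-binding.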

[2] = target: Gal(a1-3)Gal
How it was run: as §1

[3] = target: Gal(b1-4)GlcNAc(b1-3)GalNAc
How it was run: as §1

[4] = target: Man(a1-2)Man(a1-3)[Man(a1-2)Man(a1-6)]Man(a1-6)[Man(a1-3)[Man(a1-6)]Man(a1-6)]Man(b1-4)GlcNAc(b1-4)GlcNAc
How it was run: as §1

[5] = target: Man(a1-2)Man(a1-6)[Man(a1-3)]Man(a1-6)[Man(a1-2)Man(a1-2)Man(a1-3)]Man(b1-4)GlcNAc(b1-4)GlcNAc
How it was run: as §1

[6] = target: Neu5Ac(a2-3)[GalNAc(b1-4)]Gal(b1-4)GlcNAc
How it was run: as §1

[7] = target: Neu5Gc(a2-3)Gal(b1-3)GlcNAc
How it was run: as §1

[8] = target: Fuc(a1-2)Gal(b1-3)GlcNAc(b1-3)Gal(b1-4)Glc
How it was run: as §1

[9] = target: Fuc(a1-2)Gal(b1-4)GlcNAc
How it was run: as §1

[10] = target: Fuc(a1-2)Gal(b1-4)GlcNAc(b1-6)GalNAc
How it was run: as §1

[11] = target: Fuc(a1-2)Gal(b1-4)[Fuc(a1-3)]GlcNAc(b1-2)Man(a1-3)[Fuc(a1-2)Gal(b1-4)[Fuc(a1-3)]GlcNAc(b1-2)Man(a1-6)]Man(b1-4)GlcNAc(b1-4)GlcNAc
How it was run: as §1

[12] = target: Fuc(a1-2)Gal6S(b1-3)GlcNAc6S
How it was run: as §1

[13] = target: Fuc(a1-2)[GalNAc(a1-3)]Gal(b1-3)GlcNAc
How it was run: as §1

[14] = target: Fuc(a1-2)[GalNAc(a1-3)]Gal(b1-3)GlcNAc(b1-6)GalNAc
How it was run: as §1

[15] = target: Fuc(a1-2)[GalNAc(a1-3)]Gal(b1-4)[Fuc(a1-3)]GlcNAc(b1-3)GalNAc
How it was run: as §1

[16] = target: Gal(a1-3)Gal(b1-3)GlcNAc
How it was run: as §1

[17] = target: Gal(b1-3)[GlcNAc(b1-6)]GalNAc
How it was run: as §1

[18] = target: Gal(b1-4)GlcNAc(a1-6)Gal(b1-4)GlcNAc
How it was run: as §1

[19] = target: Gal(b1-4)GlcNAc(b1-2)Man(a1-3)[Man(a1-6)]Man(b1-4)GlcNAc(b1-4)GlcNAc
How it was run: as §1

[20] = target: Gal(b1-4)GlcNAc(b1-2)[Gal(b1-4)GlcNAc(b1-6)]Man(a1-6)[GlcNAc(b1-4)][Gal(b1-4)GlcNAc(b1-2)Man(a1-3)]Man(b1-4)GlcNAc(b1-4)GlcNAc
How it was run: as §1

[21] = target: Gal(b1-4)GlcNAc(b1-3)Gal(b1-3)GalNAc
How it was run: as §1

[22] = target: Gal(b1-4)GlcNAc(b1-3)Gal(b1-4)GlcNAc(b1-3)Gal(b1-4)GlcNAc(b1-3)Gal(b1-4)GlcNAc(b1-3)Gal(b1-4)GlcNAc(b1-2)Man(a1-3)[Gal(b1-4)GlcNAc(b1-3)Gal(b1-4)GlcNAc(b1-3)Gal(b1-4)GlcNAc(b1-3)Gal(b1-4)GlcNAc(b1-3)Gal(b1-4)GlcNAc(b1-2)Man(a1-6)]Man(b1-4)GlcNAc(b1-4)GlcNAc
How it was run: as §1

[23] = target: Gal(b1-4)GlcNAc(b1-3)Gal(b1-4)[Fuc(a1-3)GlcNAc(b1-6)]Gal(b1-4)Glc
How it was run: as §1

[24] = target: Gal(b1-4)GlcNAc(b1-3)[Gal(b1-4)GlcNAc(b1-6)]GalNAc
How it was run: as §1

[25] = target: Gal(b1-4)GlcNAc6P
How it was run: as §1

[26] = target: Gal6S(b1-3)GlcNAc6S
How it was run: as §1

[27] = target: Gal6S(b1-4)GlcNAc6S
How it was run: as §1

[28] = target: GalNAc(b1-4)Gal(b1-4)Glc
How it was run: as §1

[29] = target: GalNAc3S(b1-4)GlcNAc3S
How it was run: as §1

[30] = target: GlcNAc(b1-3)Gal(b1-4)GlcNAc(b1-3)Gal(b1-4)GlcNAc(b1-3)Gal(b1-4)GlcNAc(b1-2)Man(a1-3)[GlcNAc(b1-3)Gal(b1-4)GlcNAc(b1-3)Gal(b1-4)GlcNAc(b1-3)Gal(b1-4)GlcNAc(b1-2)Man(a1-6)]Man(b1-4)GlcNAc(b1-4)GlcNAc
How it was run: as §1

[31] = target: GlcNAc(b1-3)[GlcNAc(b1-6)]Gal(b1-4)GlcNAc
How it was run: as §1

[32] = target: Neu5Ac(a2-3)Gal
How it was run: as §1

[33] = target: Neu5Ac(a2-3)Gal(b1-4)GlcNAc(b1-6)[Neu5Ac(a2-3)Gal(b1-3)]GalNAc
How it was run: as §1

[34] = target: Neu5Ac(a2-3)Gal(b1-4)GlcNAc6S
How it was run: as §1

[35] = target: Neu5Ac(a2-3)Gal6S(b1-4)GlcNAc
How it was run: as §1

[36] = target: Neu5Ac(a2-3)[Neu5Ac(a2-6)]GalNAc
How it was run: as §1

Binder	glycan array binding signal (z-score) [1]	glycan array binding signal (z-score) [2]	glycan array binding signal (z-score) [3]	glycan array binding signal (z-score) [4]	glycan array binding signal (z-score) [5]	glycan array binding signal (z-score) [6]	glycan array binding signal (z-score) [7]	glycan array binding signal (z-score) [8]	glycan array binding signal (z-score) [9]	glycan array binding signal (z-score) [10]	glycan array binding signal (z-score) [11]	glycan array binding signal (z-score) [12]	glycan array binding signal (z-score) [13]	glycan array binding signal (z-score) [14]	glycan array binding signal (z-score) [15]	glycan array binding signal (z-score) [16]	glycan array binding signal (z-score) [17]	glycan array binding signal (z-score) [18]	glycan array binding signal (z-score) [19]	glycan array binding signal (z-score) [20]	glycan array binding signal (z-score) [21]	glycan array binding signal (z-score) [22]	glycan array binding signal (z-score) [23]	glycan array binding signal (z-score) [24]	glycan array binding signal (z-score) [25]	glycan array binding signal (z-score) [26]	glycan array binding signal (z-score) [27]	glycan array binding signal (z-score) [28]	glycan array binding signal (z-score) [29]	glycan array binding signal (z-score) [30]	glycan array binding signal (z-score) [31]	glycan array binding signal (z-score) [32]	glycan array binding signal (z-score) [33]	glycan array binding signal (z-score) [34]	glycan array binding signal (z-score) [35]	glycan array binding signal (z-score) [36]
B1	0.049	-0.252	5.13	4.33	4.93	-0.217	-0.177																													
B2	-0.254							-0.174	-0.302	-0.066	-0.133	2.66	-0.313	-0.099	10.7	-0.363	-0.225	-0.267	0.048	-0.412	-0.464	-0.144	-0.383	-0.453	0.085	2.28	2.43	0.174	2.05	0.059	-0.346	2.25	-0.035	4.5	2.67	3.03
